Reference: PubChem BioAssay (NCI)
This is part of a sample that, as a whole, favours compounds with a hit. Of some 83,000 tested, about 20% had one in any assay.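 48-hour exposure, single concentration, 96-well plates; percent growth endpoint where 0 means no net growth. Active: below 10.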 Activity calls are given as the source filed them.

Legend:
Assay in all cases: NCI-60 one-dose screen, 48 h (100 = growth as untreated, 0 = no growth, -100 = all killed)
Details in all cases: 10 µM unless noted
[1] = tested on: HCT-15 colon
[2] = tested on: HT29 colon
[3] = tested on: SNB-75 CNS
[4] = tested on: SNB-19 CNS
[5] = tested on: PC-3 prostate
[6] = tested on: SK-MEL-5 melanoma
[7] = tested on: UACC-62 melanoma
[8] = tested on: LOX IMVI melanoma
[9] = tested on: SK-MEL-28 melanoma
[10] = tested on: SK-MEL-2 melanoma
[11] = tested on: EKVX NSCLC
[12] = tested on: SN12C renal
[13] = tested on: UO-31 renal
[14] = tested on: TK-10 renal
[15] = tested on: ACHN renal
[16] = tested on: CAKI-1 renal
[17] = tested on: CCRF-CEM leukemia
[18] = tested on: MOLT-4 leukemia
[19] = tested on: A498 renal
[20] = tested on: U251 CNS

Measured: growth

O=C(CCN1CCCC1)Nc1ccc2c(NCc3ccc(F)cc3)c3ccccc3nc2c1
active: [2] 0.774% | [3] -11% | [4] 4.86% | [5] -17% | [7] 1.75% | [8] -74% | [10] -5.55% | [12] -2.56% | [13] 1.44% | [14] -3.79% | [15] 5.75% | [16] 3.81% | [17] -15.2% | [18] -19.8%
inactive: [1] 14.3% | [6] 30.5% | [9] 30.5% | [11] 14.6%

COc1ccc2c(Nc3ccc(NS(C)(=O)=O)cc3)c3ccccc3nc2c1
inactive: [4] 13.2% | [12] 10.3%
active: [1] 1.84% | [2] -45.4% | [3] -15.8% | [5] 6.89% | [6] -94.6% | [7] -65.4% | [8] -5.18% | [9] -13.5% | [10] -70.4% | [11] 6.78% | [13] -41.5% | [14] 9.37% | [15] -3.55% | [16] -22.6% | [18] 2.19%

CC(=O)[C@@H]1CC[C@]2(C(=O)n3ccnc3)CC[C@]3(C)[C@H](CC[C@@H]4[C@@]5(C)Cc6c([nH]c7ccccc67)C(C)(C)[C@@H]5CC[C@]43C)[C@@H]12
inactive: [1] 87.7% | [2] 81.2% | [3] 101% | [4] 88.4% | [5] 63.7% | [6] 94.3% | [7] 94.1% | [8] 87.2% | [9] 96% | [10] 91.2% | [11] 75.2% | [12] 94.2% | [13] 63.6% | [14] 102% | [15] 83.5% | [19] 99% | [17] 99.5% | [18] 74.1%

COc1ccc(C(=O)c2cc3c(N)c(C(=O)Nc4cccc(Cl)c4C)sc3nc2C)cc1
active: [2] 6.48% | [3] -7.69% | [6] -23.8% | [19] -12.4% | [17] 5.42% | [18] 8.51%
inactive: [1] 15.9% | [4] 39.9% | [5] 21.7% | [7] 32% | [8] 21.9% | [9] 63.3% | [11] 39.6% | [12] 20.3% | [13] 21.7% | [14] 50.9% | [15] 24.1% | [16] 15.6%

O=C1c2cccnc2C(=O)c2nc3cc(N4CCN(C5CC5)CC4)ccc3nc21
active: [1] -58.8% | [2] -21.3% | [3] -64.7% | [4] -81.5% | [6] -98.1% | [7] -98.5% | [8] -46.5% | [9] -76.9% | [10] -16.3% | [12] -94.7% | [13] -100% | [14] 0.122% | [15] -35.1% | [16] -5.27% | [19] -88.1%
inactive: [5] 11.6% | [11] 27.4% | [17] 26.2% | [18] 26.2%

O=S(=O)(NCCCNc1nccc(-c2c(-c3ccc(F)c(O)c3)nc3sccn23)n1)c1ccc(F)cc1
active: [1] 6.51% | [2] 9.5% | [5] 8.22% | [6] -45.1% | [7] -42.2% | [8] 2.15% | [9] 9.19% | [10] -29.9% | [12] 4.8% | [13] -1.81% | [15] 6.06% | [16] 8.16% | [17] -13.2% | [18] -3.88%
inactive: [3] 51.3% | [4] 19.7% | [11] 30.6% | [14] 27.6%

CC(=O)c1c[nH]c2ccc(-c3ccnc(Nc4ccc(NC(=O)c5cccc(F)c5)c(CN5CCOCC5)c4)n3)cc12
active: [1] 0.545% | [2] 7.18% | [3] -56.1% | [4] 0.141% | [5] -0.531% | [6] -74% | [7] -41.2% | [8] -3.87% | [9] 1.85% | [10] -15.6% | [11] -24.1% | [12] -4.7% | [13] 2.38% | [14] 1.22% | [15] -12.1% | [16] -1.58% | [19] -62.8% | [17] 2.24% | [18] 1.65%

c1ccc(-c2nn(-c3ccccc3)[n+](-c3cccc4ccccc34)n2)cc1
inactive: [1] 103% | [2] 12.1% | [3] 48.4% | [4] 24.9% | [8] 12.7% | [9] 41.2% | [11] 11.8% | [12] 32.7% | [13] 69.1% | [14] 40.4% | [15] 72.2% | [16] 90.3% | [17] 18.7% | [18] 18.9%
active: [5] 6.61% | [6] -30.2% | [7] -2.14% | [10] -11.3%

CC(C)[N+](C)(CCOC(COc1ccccc1)COc1ccccc1)C(C)C
inactive: [1] 100% | [2] 73.4% | [3] 70.9% | [4] 86.2% | [5] 73.2% | [6] 86.8% | [7] 78.6% | [8] 95.5% | [9] 96.6% | [10] 87.1% | [12] 64.8% | [13] 88.8% | [14] 94.1% | [15] 105% | [16] 105% | [18] 98.2%

COc1ccc(NC(=O)c2sc3nc(C)c(C(=O)CCc4cccc(OC)c4)cc3c2N)cc1
inactive: [1] 46.7% | [2] 67.4% | [3] 65.7% | [4] 73.5% | [5] 79.5% | [6] 61.9% | [7] 63.7% | [8] 75.4% | [9] 83% | [12] 73% | [13] 51% | [14] 85.4% | [15] 95.2% | [16] 71% | [19] 19.2% | [17] 65.4% | [18] 48.1%

COC(=O)CCCCCCCCC1(C)C=CC(C(C)O)=CC1 (stereo unspecified)
inactive: [1] 105% | [2] 99.9% | [3] 106% | [4] 107% | [5] 97.6% | [6] 99% | [7] 107% | [8] 96.7% | [9] 119% | [10] 104% | [11] 102% | [12] 103% | [13] 100% | [14] 92.2% | [15] 114% | [17] 99.7% | [18] 97.8%

Clc1cc(Cl)cc(N2N=C(c3cccc(Nc4ccncc4)c3)CC2c2ccccc2)c1 (stereo unspecified)
active: [1] -71.9% | [2] 1.2% | [8] -81.2% | [18] 2.51%
inactive: [3] 77.4% | [4] 88.9% | [5] 49.4% | [6] 79.9% | [7] 99% | [9] 11% | [10] 97.1% | [11] 87.6% | [12] 71.4% | [13] 62% | [14] 89.9% | [15] 14.9% | [16] 27% | [17] 28.3%

Nc1ccccc1NC(=O)c1ccc(CN2CCC/C(=C\c3cccc(Cl)c3)C2=O)cc1
active: [2] 1.41% | [6] -41.9% | [8] 9.7% | [12] 5.8% | [14] 4.89% | [15] 5.98% | [19] -11% | [17] 4.02% | [18] 1.63%
inactive: [1] 15.4% | [3] 16.5% | [4] 24.3% | [5] 17.7% | [7] 27.1% | [9] 48.2% | [10] 11.1% | [11] 20.4% | [13] 22.6%

COc1cc(C2CC(c3cccc(Nc4ccncc4)c3)=NN2c2ccc(Cl)cc2)cc(OC)c1OC (stereo unspecified)
active: [1] -36.4% | [2] -30.3% | [5] -22% | [8] -88.8% | [9] -83.2% | [15] -62.1% | [17] -9.68% | [18] -17.3%
inactive: [3] 26.1% | [4] 57.9% | [7] 91.1% | [10] 55.8% | [11] 65.2% | [12] 54.7% | [13] 42.4% | [14] 68.4% | [16] 19.2% | [19] 64.1%

Cc1cccc(Oc2ccc(Nc3ncnc4ccc(NC(=O)CNCCO)cc34)cc2Cl)c1
inactive: [1] 62.6% | [3] 77.1% | [4] 65.6% | [20] 44.9% | [5] 61.4% | [6] 77.6% | [7] 97.6% | [8] 14.6% | [9] 68.8% | [10] 87.8% | [11] 34.9% | [12] 39.4% | [13] 41% | [14] 39.8% | [15] 27.1% | [16] 52.9% | [19] 49.7% | [17] 72.3% | [18] 62%

CC(=O)N1N=C(c2cccc(Nc3ccncc3)c2)CC1c1ccccc1 (stereo unspecified)
inactive: [1] 82.8% | [2] 33.2% | [3] 53.3% | [4] 91.8% | [5] 75.9% | [6] 82% | [7] 86.7% | [8] 90.9% | [9] 86.5% | [10] 100% | [11] 83.9% | [12] 81.7% | [13] 80.6% | [14] 99.5% | [15] 94.6% | [16] 77.2% | [19] 70% | [17] 84.1% | [18] 81.4%

O=C(N/N=C/c1cccc(O)c1)c1ccccc1Nc1cccc(C(F)(F)F)c1
inactive: [1] 72.2% | [3] 79.7% | [4] 88.1% | [20] 82.4% | [5] 81.9% | [6] 82.5% | [7] 80.7% | [8] 66.7% | [9] 96.6% | [10] 111% | [11] 69.9% | [12] 93.5% | [13] 58% | [14] 97.5% | [15] 95.4% | [16] 36.9% | [19] 92.3%
active: [17] 3.83%

CC(=O)NCCCS(=O)(=O)O
inactive: [1] 103% | [2] 98.4% | [3] 98.7% | [4] 103% | [7] 101% | [8] 94.4% | [9] 107% | [10] 101% | [12] 88.3% | [13] 83.9% | [14] 102% | [15] 98.2% | [16] 88.5% | [19] 93.4% | [17] 106% | [18] 104%
